Shown are actives, neighbours in structure and some others; about 1.7% of the full set was active somewhere.
PrP UTR inh – inhibition of PrP 5' UTR reporter expression | cell-based PrP 5' UTR mRNA reporter, plate reader | inhibition, % (no concentration beside the values) | 340,000 compounds, 0.35% hits | AID 488862, 2010; in the data active = inhibition above about 52%; also: 0 = median of the neutral control wells
SSB-PriA inh – inhibitors of Klebsiella pneumoniae PriA binding to SSB C-terminal tail, primary screen, biochemical, AlphaScreen; inhibition, % at 33 µM; PriA–SSB C-terminal tail interaction (Klebsiella pneumoniae); AlphaScreen SSBct-PriA binding, biotinylated peptide; 430,000 compounds, 0.6% hits; in the data active = inhibition mostly above about 37%, no sharp cut-off; inactive = mostly below about 20%;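 also: plate controls were negative control peptide for no effect and reference peptide for full effect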
BJeLR viability – MLPCN primary cell-based screen for lethality selective to Ras in HRASV12 cells; BJeLR (HRASV12) viability, CellTiter-Glo ATP luminescence, 48 h; inhibition, % (concentration not given with the values); 300,000 compounds, 0.17% hits; AID 1554, 2009; in the data active = inhibition above about 50%
PrPC TRFRET – inhibitors of human cell surface prion protein PrPC, primary screen, cell-based, TR-FRET. AID 720596, 2013. inhibition, % at 13.8 µM. TR-FRET read-out. 370,000 compounds, 0.43% hits; in the data active = inhibition above about 24%; also: 0% = median of the test wells and 100% = reference compound wells
PfHsp40 yeast – rescue of yeast from PfHsp40 toxicity, primary screen, S. cerevisiae, ATP luminescence. S. cerevisiae expressing PfHsp40, growth rescue. growth rescue, % at 12.5 µM. 340,000 compounds, 0.68% hits; in the data active = growth rescue above about 28%, passing the limit was not always enough;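 also: yeast W303a lacking pdr1 and pdr3 grown in galactose medium; growth measured after three days at 30 °C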
Y pestis TopoI – Yersinia pestis topoisomerase I inhibitors, primary screen, biochemical, cleavage product accumulation, plate reader, single point | DNA topoisomerase I (Yersinia pestis CO92) | Y. pestis Topo-I cleavage product accumulation | activity, % at 10 µM | 360,000 compounds, 0.064% hits | AID 504884, 2011; in the data active = activity above about 50%, passing the limit was not always enough
* marks the source's active call; other numbers are inactive results; nt = not tested or not shown; ! = repeats disagree.

SMILES | PrP UTR inh | SSB-PriA inh | BJeLR viability | PrPC TRFRET | PfHsp40 yeast | Y pestis TopoI
O[C@H](COc1ccc2cc(Br)ccc2c1)Cn1cnc2ccccc21 | nt | 2 | nt | nt | nt | nt
O=C(NNC(=O)c1cc2ccccc2cc1O)NC1CCCCC1 | -17 | 2 | 3 | 3 | 60* | -10
CCCN1CCCc2cc(CCNC(=O)COc3ccccc3)ccc21 | nt | 95* | nt | nt | nt | nt
O=C(COc1ccc(Oc2ccccc2)cc1)N(Cc1ccccc1)Cc1ccccc1 | nt | -7 | nt | nt | nt | nt
O=C(Nc1ccc2c(c1)Cc1ccccc1-2)c1cc2ccccc2o1 | -28 | -15 | -14 | -2 | -1 | -10
COc1ccc(-c2csc(NC(=O)c3ccoc3C)n2)cc1 | -59 | -4 | 1 | 10 | 17 | -1
CCOC(=O)N1CCN(C(=O)c2cc(C3CC3)on2)CC1 | nt | -11 | nt | nt | nt | nt
COc1ccccc1N(CC(=O)NCCSc1ccccc1)S(=O)(=O)c1ccccc1 | -28 | -2 | 7 | 1 | 0 | 57*
c1ccc2nc(-c3nc4ccccc4o3)ccc2c1 | nt | -14 | 53* | -24 | 1 | 12
Cc1ccc(C(=O)c2cc([N+](=O)[O-])ccc2N2CCCCC2)c(C)c1 | 50 | 16 | 55* | 13 | 0 | 17
CC(C)NC(=S)NC(=O)c1ccc(-c2ccccc2)cc1 | -22 | 0 | -1 | 8 | 59* | -1
CCc1ccc(N2CCN(S(=O)(=O)N(C)C)CC2)cc1 | nt | 7 | nt | nt | nt | nt
COc1cc(/C=C2\SC(=S)N(NS(=O)(=O)c3ccccc3)C2=O)ccc1O | -21 | -7 | -8 | -27 | -1 | 5
COc1ccc(OC)c(Nc2nc(CC(=O)NCc3ccc(F)cc3)cs2)c1 | nt | 18* | nt | nt | nt | nt
CC(C)(O)CC[C@@H](O)C(C)(O)C1CC[C@@]2(O)C3=CC(=O)[C@@H]4C[C@@H](O)[C@@H](O)C[C@]4(C)C3CC[C@]12C (stereo not given in full) | nt | 1 | nt | nt | nt | nt
Clc1ccc(-c2ccc(-c3nn4c(-c5ccco5)nnc4s3)o2)cc1 | -23 | 5 | 6 | -3 | 3 | 9
COc1ccc(Nc2cccc3ccccc23)cc1 | -43 | 50* | 0 | 2 | 1 | -9
CCOC(=O)c1sc(Nc2nc3cc4c(cc3s2)OCO4)cc1C | -34 | -21 | -3 | 1 | 1 | -31
Nc1ccc(-c2ccccc2)cc1 | -21 | -7 | nt | 6 | -1 | -4
O=C(Cn1nnc2ccccc21)Nc1cc(-n2cccn2)ncn1 | nt | -14 | nt | nt | nt | nt
CCOc1ccc(NC(N)=Nc2nc(C)c(C)c(=O)[nH]2)cc1 | nt | -10 | nt | nt | nt | nt
O=C(NCc1cc(-c2ccco2)on1)c1ccc(Br)o1 | nt | 39* | nt | nt | nt | nt
Cc1ccc(S(=O)(=O)N=C2NC(=O)/C(=C\c3ccccc3)S2)cc1 | nt | 9 | nt | nt | nt | nt
O=C(Nc1ccc(Cl)cc1)Nc1nc(C(=O)O)cs1 | nt | 87* | nt | nt | nt | nt
COc1ccc(N(C)S(=O)(=O)c2ccsc2-c2nc(-c3ccc(F)cc3)no2)cc1 | nt | -6 | nt | nt | nt | nt
SMILES | PrP UTR inh | SSB-PriA inh | BJeLR viability | PrPC TRFRET | PfHsp40 yeast | Y pestis TopoI
COc1cccc(-c2csc(=Nc3ccc(Cl)cc3)n2N2CCOCC2)c1 | nt | 68* | nt | nt | nt | nt
CCOC(=O)C(C)C(C)=NNc1ccc([N+](=O)[O-])cc1[N+](=O)[O-] (stereo not given) | nt | 67* | nt | nt | nt | nt
O=C(c1c[nH]c2ccccc12)N1CCC(Cn2cccn2)CC1 | nt | -5 | nt | nt | nt | nt
CCOC(=O)CC(C)(C)C(C)=NNc1ccc([N+](=O)[O-])cc1[N+](=O)[O-] | nt | 44* | nt | nt | nt | nt
CC(C)c1ccc(-c2nnn(CCC(=O)O)n2)cc1 | 73* | -9 | -2 | nt | 0 | 9
O=C(Nc1ccc(Nc2ccc(-n3cccn3)nn2)cc1)c1cc2ccccc2oc1=O | nt | 56* | nt | nt | nt | nt
O=C(Cn1nnc(-c2ccccc2Cl)n1)N/N=C/c1ccc2c(c1)OCO2 | -9 | nt | -12 | 9 | 60* | 25
N#CCc1ccc(NC(=O)/C=C/c2ccc([N+](=O)[O-])o2)cc1 | 6 | 0 | 101* | nt | 1 | -3

Compound activity from PubChem BioAssay.
